FBW7 activator = FBW7 E3 ligase activators, primary screen, biochemical, AlphaScreen, human; F-box/WD repeat-containing protein 7 (Homo sapiens), Q969H0; AlphaScreen FBW7–phospho-cyclin E peptide binding, activator screen; normalized activity (activation), % at 26.1 µM; 650,000 tested, 0.13% active; AID 1259310, 2017; in the data active means normalized activity above about 1.9%;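 further: purified mutant Fbw7 with reduced substrate affinity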
TEAD-YAP block = TEAD-YAP interaction inhibition, primary screen, TEAD-YAP interaction inhibitor project, luminescence, HEK-TIYL cells | TEAD-Gal4/YAP UAS-luciferase luminescence | inhibition, % at 9.12 µM | 640,000 tested, 1.4% active; in the data active means inhibition above about 32%;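 further: 0% = median of test compound wells and 100% = reference inhibitor wells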
MITF inh = MITF inhibitors, primary screen, biochemical, AlphaScreen, human. inhibition, % at 2.6 µM. AlphaScreen MITF homodimerization, bead proximity signal. 650,000 tested, 0.91% active; in the data active means inhibition above about 50%;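 further: 0% = vehicle wells with protein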
GPR151 ag = activators of human GPR151, primary screen, cell-based, PathHunter beta-arrestin, luminescence; G-protein coupled receptor 151 (Homo sapiens), Q8TDV0; activation, % at 11.2 µM; AID 1508602, 2020; 650,000 tested, 1% active; PathHunter beta-arrestin GPR151 cells; in the data active means activation above about 4.9%;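 further: 0% = median of compound wells and 100% = cells with positive control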
Starred values were filed as active, the others as inactive; . = no result given. Shown are actives, neighbours in structure and some others; about 3.5% of the full set was active somewhere.

SMILES	FBW7 activator	TEAD-YAP block	MITF inh	GPR151 ag
Cc1ccc(-c2nc(CSCC(=O)N3CCN(C(=O)c4ccco4)CC3)c(C)o2)cc1	0	-9	1	0
CC(NC(=O)CN1N=C(C(C)(C)C)Cn2c(cc3sccc32)C1=O)c1ccncc1 (stereo not given)	0	1	9	0
O=C(NC(=S)Nc1ccccc1C(=O)O)c1cncc(Br)c1	0	6	17	-1
NC(=O)C1(N2CCCCC2)CCN(CC(=O)Nc2ccc(F)c(Cl)c2)CC1	0	-6	5	-1
Cc1cc(N=c2ssnc2Cl)no1	0	3	-3	0
N[C@@H](Cc1ccccc1)c1nc2ccc(-c3ccncc3)cc2c(=O)[nH]1	-1	61*	18	0
CSc1nnc(C(C)(C)C)c(=O)n1/N=C/c1ccccc1O	0	6	75*	0
O=C(NC(=S)Nc1ccc2nn(-c3cccc4ccccc34)nc2c1)c1ccccc1Cl	0	-2	-3	0
CC1=C(C(=O)Nc2c(F)cccc2F)C(c2ccc(N(C)C)cc2)C2=C(CC(C)(C)CC2=O)N1 (stereo not given)	0	11	2	2
Cc1cc(NC(=O)CSc2nc(Nc3ccc4c(c3)OCO4)c3ccccc3n2)n[nH]1	0	50*	9	1
O=C(Cc1c(F)cccc1Cl)Nc1cc(C(=O)NCCSCc2ccccc2)ccc1N1CC2CC(C1)c1cccc(=O)n1C2 (stereo not given)	0	-21	14	-2
CS(=O)(=O)c1ncc(Cl)c(C(=O)Nc2cccc(Cl)c2)n1	0	6	-10	0
CCCCCCCCCCCCCCCCOC[C@H](COP(=O)(O)OCC[N+](C)(C)C)SC(C)=O	.	.	7	2
COc1cccc(-c2nn(C)c3sc(C(=O)N4CCN(c5ccccn5)CC4)cc23)c1	0	35*	-4	0
O=C(Nc1ccccc1C(=O)N/N=C/c1ccncc1)c1ccccc1	0	41*	-3	-2
COc1cccc(/C(C)=N/NC(=O)CC2(C)OCCO2)c1	0	-5	14	-1
Cn1c2ccccc2c2nnc(N/N=C/c3ccccn3)nc21	-1	36*	45	0
Cc1ccc(NC(=O)c2cccc(OCc3cccc(Cl)c3)c2)cc1	0	-28	-2	-3
COc1cc(Nc2nc(-c3ccccc3)ncc2C)cc(OC)c1OC	0	17	9	0
COc1ccc(C(=O)Nc2cc([N+](=O)[O-])ccc2OC)cc1	0	1	-11	2
COc1ccccc1C(=O)N/N=C/c1c(O)ccc2ccccc12	0	37*	12	1
CC(C)(C)c1ccc(-c2ccc(OCCN3CCCC3=O)nc2)cc1	0	52*	7	1
Cc1ccc(-c2c(NC(C)c3ccccc3)c(=O)c2=O)cc1 (stereo not given)	0	45*	0	2
NC(=O)c1ccc(Nc2ncc(Cl)c(-c3ccccc3)n2)cc1	2.6*	-6	18	0
Oc1c(Cl)cc(CN2CCN(c3cccc(C(F)(F)F)c3)CC2)c2cccnc12	0	70*	38	-1
SMILES	FBW7 activator	TEAD-YAP block	MITF inh	GPR151 ag
CN1CCN(c2cc(-c3ccncc3)nc(-c3ccncc3)n2)CC1	0	38*	11	-2
CC1CCCCN1CCCNc1nc2ccccc2c2nc(-c3ccncc3)nn12 (stereo not given)	0	80*	5	1
COc1ccc(C(=O)/C(=C\c2ccc(OC)c(OC)c2)c2nc3ccccc3o2)cc1	0	43*	7	2
C#C[C@]1(O)CC[C@H]2[C@@H]3CCC4=CC(=O)CC[C@@H]4[C@H]3CC[C@@]21C	0	.	26	0
CC(C)n1cnc2c(NC3CCN(Cc4ccccc4)CC3)nc(Nc3ccncn3)nc21	0	71*	15	-3
Cc1cc(C)n(CCN(C)Cc2c(C(=O)N3CCCC3)nc3ccccn23)n1	0	-5	-11	0
N#Cc1ccc(Oc2cccc(C(=O)O)c2)cc1	0	0	0	0

Bioassay records from PubChem BioAssay.
